# Test results as given in publication PMC5540273 (PLoS ONE, 2017).
# System: LYN
# Conditions: concentration: 1 μM, replicates: in singlicate; n = 1
# 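Note: KINOMEscan kinase panel screen.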
row,Compound,%Inh
1,CCc1nc(-c2cccc(C)c2)c(-c2ccnc(NCc3ccccc3)c2)s1,8%
2,O=c1cc(N2CCOCC2)nc2n(Cc3cccc4ccccc34)ccn12 [GSK2333389],0%
3,CN1c2ccc(NCc3ccc(F)cc3)cc2-c2c(cnn2C)S1(=O)=O,0%
4,NCCNS(=O)(=O)c1ccc(-c2ccnc3[nH]ccc23)cc1 [GSK977617],0%
5,Cc1ccc(NC(=O)c2ccnc(N3CCN(C)CC3)c2)cc1-c1ccc(C(=O)NCC2CC2)cc1 [GW775604],0%
6,Cc1ccc(C(=O)NCC(N)=O)cc1-n1c(C)cc(OCc2ccc(F)cc2F)c(Br)c1=O,18%
7,COCCNC(=O)c1ccc(-c2cc(C(=O)NC3CC3)cc(F)c2C)cc1 [GW868318],14%
8,COc1ccc(Nc2ncc(C#N)c(Nc3ccccc3C(N)=O)n2)cc1N1CCN(C)CC1.Cl [GSK1558669],93.9%
9,COc1ccc(S(=O)(=O)NC2CCN(c3cc(C)nc(Nc4cccc(C#N)c4)n3)CC2)cc1.O=C(O)C(F)(F)F [GSK1653539],0%
10,COc1ccc(Nc2nccc(N3CCC(NC(=O)Nc4cc(C)ccc4C)C3)n2)cc1 (stereo not drawn) [GSK1379741],73%
11,CC(C)(C)n1cnc2c(N)ncnc21 [SKF-97359],0%
12,COc1cc2ncn(-c3cc(OCc4sccc4Cl)c(C(N)=O)s3)c2cc1OC [GSK448459],0%
13,COC(=O)Nc1nc2cc(Oc3ccc(NC(=O)Nc4cc(F)ccc4F)cc3)ccc2[nH]1.Cl [GW701424],19%
14,Cc1c2ccc(N(C)c3ccnc(Nc4cccc(S(N)(=O)=O)c4)n3)cc2nn1Cc1ccccc1.Cl.Cl [GW787226],84%
15,O=C(NCCNc1ccnc(Nc2ccc(F)cc2)n1)c1cc2ccccc2s1 [GSK1379874],0%
16,CCn1cnc2c(N)ncnc21 [GW345098],0%
17,O=C1Cc2cc(Nc3nc(NCc4cccc(S(=O)(=O)C(F)(F)F)c4)ncc3C(F)(F)F)ccc2N1,0%
18,Cl.Oc1cccc(Nc2ccnc3cc(-c4ccncc4)ccc23)c1 [GW494601],86%

row,Compound,%Inh
1,Cn1cc(-c2ccc3c(c2)CCN3C(=O)Cc2ccccc2Cl)c2c(N)ncnc21 [GSK2608885],99.2%
2,NS(=O)(=O)CCc1cccc(Nc2nccc(-c3c(-c4cccc(NC(=O)c5c(F)cccc5F)c4)nn4ccccc34)n2)c1 [GSK336735],97.8%
3,O=c1cc(N2CCOCC2)nc2n(Cc3cccc(Cl)c3Cl)c(C3CC3)nn12 [GSK2358994],0%
4,COc1ccc(COc2cc(-n3cnc4ccccc43)sc2C(N)=O)cc1 [GSK1024304],0%
5,c1ccc(-c2n[nH]cc2-c2ccnc3ccccc23)nc1 [GW271431],0%
6,CN(C1=C(c2ccccc2)C(=O)NC1=O)c1ccccc1 [SB-334860],0%
7,COc1ccc(CNC(=O)NC2CCN(c3ccnc(Nc4ccc(OC)cc4)n3)C2)cc1 (stereo not drawn) [GSK1379727],0%
8,COc1cc2c(cc1OC[C@@H](O)CO)ncc1c3ccc(C#N)cc3[nH]c21,0%
9,c1ccc(-c2cc(-c3c[nH]nc3-c3ccccn3)ccn2)cc1 [GW576604],0%
10,Cc1cccc(-c2nc(-c3ccc(S(C)(=O)=O)cc3)sc2-c2ccncc2)c1,14%
11,Cc1cccc(Cn2ccn3c(=O)cc(N4CCOCC4)nc23)c1 [GSK2297542],0%
12,Fc1ccc(-c2nn3c(OCC(F)(F)F)cccc3c2-c2ccncc2)cc1 [GW514784],0%
13,N#Cc1c(N2CCOCC2)sc(-c2ccn[nH]2)c1-c1ccc(Cl)cc1,0%
14,COc1cc2c(cc1OCCN1CCN(C)CC1)ncc1c3ccc(C#N)cc3[nH]c21,19%
15,CC(=O)Nc1ccc(COc2ccc(Nc3ccnc4cc(-c5ccccn5)ccc34)cc2)cc1.Cl [GW440148],1%
16,[2H]C([2H])(c1cccc(C(F)(F)F)c1C)n1ccn2c(=O)nc(N3CCOCC3)cc12 [GSK2336394],0%
17,COc1ccc(Nc2nccc(N3CCC(NC(=O)Nc4cccc(C(C)=O)c4)C3)n2)cc1 (stereo not drawn) [GSK1379731],0%

# System: T1, LZK
# T1 construct: gene MAP3K13
# Conditions: concentration: 1 μM, replicates: in singlicate; n = 1
row,Compound,%Inh
1,CCc1nc(-c2cccc(C)c2)c(-c2ccnc(NCc3ccccc3)c2)s1,0%
2,O=c1cc(N2CCOCC2)nc2n(Cc3cccc4ccccc34)ccn12 [GSK2333389],0%
3,CN1c2ccc(NCc3ccc(F)cc3)cc2-c2c(cnn2C)S1(=O)=O,0%
4,Cc1ccc(NC(=O)c2ccnc(N3CCN(C)CC3)c2)cc1-c1ccc(C(=O)NCC2CC2)cc1 [GW775604],0%
5,Cc1ccc(C(=O)NCC(N)=O)cc1-n1c(C)cc(OCc2ccc(F)cc2F)c(Br)c1=O,0%
6,COCCNC(=O)c1ccc(-c2cc(C(=O)NC3CC3)cc(F)c2C)cc1 [GW868318],5%
7,COc1ccc(Nc2ncc(C#N)c(Nc3ccccc3C(N)=O)n2)cc1N1CCN(C)CC1.Cl [GSK1558669],97.5%
8,COc1ccc(S(=O)(=O)NC2CCN(c3cc(C)nc(Nc4cccc(C#N)c4)n3)CC2)cc1.O=C(O)C(F)(F)F [GSK1653539],26%
9,COc1ccc(Nc2nccc(N3CCC(NC(=O)Nc4cc(C)ccc4C)C3)n2)cc1 (stereo not drawn) [GSK1379741],0%
10,CC(C)(C)n1cnc2c(N)ncnc21 [SKF-97359],15%
11,COc1cc2ncn(-c3cc(OCc4sccc4Cl)c(C(N)=O)s3)c2cc1OC [GSK448459],0%
12,COC(=O)Nc1nc2cc(Oc3ccc(NC(=O)Nc4cc(F)ccc4F)cc3)ccc2[nH]1.Cl [GW701424],37%
13,Cc1c2ccc(N(C)c3ccnc(Nc4cccc(S(N)(=O)=O)c4)n3)cc2nn1Cc1ccccc1.Cl.Cl [GW787226],0%
14,O=C(NCCNc1ccnc(Nc2ccc(F)cc2)n1)c1cc2ccccc2s1 [GSK1379874],0%
15,CCn1cnc2c(N)ncnc21 [GW345098],3%
16,O=C1Cc2cc(Nc3nc(NCc4cccc(S(=O)(=O)C(F)(F)F)c4)ncc3C(F)(F)F)ccc2N1,25%
17,Cl.Oc1cccc(Nc2ccnc3cc(-c4ccncc4)ccc23)c1 [GW494601],36%

row,Compound,%Inh
1,Cn1cc(-c2ccc3c(c2)CCN3C(=O)Cc2ccccc2Cl)c2c(N)ncnc21 [GSK2608885],0%
2,NS(=O)(=O)CCc1cccc(Nc2nccc(-c3c(-c4cccc(NC(=O)c5c(F)cccc5F)c4)nn4ccccc34)n2)c1 [GSK336735],0%
3,O=c1cc(N2CCOCC2)nc2n(Cc3cccc(Cl)c3Cl)c(C3CC3)nn12 [GSK2358994],0%
4,COc1ccc(COc2cc(-n3cnc4ccccc43)sc2C(N)=O)cc1 [GSK1024304],0%
5,c1ccc(-c2n[nH]cc2-c2ccnc3ccccc23)nc1 [GW271431],0%
6,CN(C1=C(c2ccccc2)C(=O)NC1=O)c1ccccc1 [SB-334860],0%
7,COc1ccc(CNC(=O)NC2CCN(c3ccnc(Nc4ccc(OC)cc4)n3)C2)cc1 (stereo not drawn) [GSK1379727],0%
8,COc1cc2c(cc1OC[C@@H](O)CO)ncc1c3ccc(C#N)cc3[nH]c21,8%
9,c1ccc(-c2cc(-c3c[nH]nc3-c3ccccn3)ccn2)cc1 [GW576604],10%
10,Cc1cccc(-c2nc(-c3ccc(S(C)(=O)=O)cc3)sc2-c2ccncc2)c1,8%
11,Cc1cccc(Cn2ccn3c(=O)cc(N4CCOCC4)nc23)c1 [GSK2297542],0%
12,Fc1ccc(-c2nn3c(OCC(F)(F)F)cccc3c2-c2ccncc2)cc1 [GW514784],37%
13,N#Cc1c(N2CCOCC2)sc(-c2ccn[nH]2)c1-c1ccc(Cl)cc1,20%
14,COc1cc2c(cc1OCCN1CCN(C)CC1)ncc1c3ccc(C#N)cc3[nH]c21,11%
15,CC(=O)Nc1ccc(COc2ccc(Nc3ccnc4cc(-c5ccccn5)ccc34)cc2)cc1.Cl [GW440148],3%
16,[2H]C([2H])(c1cccc(C(F)(F)F)c1C)n1ccn2c(=O)nc(N3CCOCC3)cc12 [GSK2336394],0%
17,COc1ccc(Nc2nccc(N3CCC(NC(=O)Nc4cccc(C(C)=O)c4)C3)n2)cc1 (stereo not drawn) [GSK1379731],0%
